The test concerns Zika virus NS2B-NS3 protease. Put plainly: Primary screen GU AMC qHTS for Zika virus inhibitors (AID 1347154).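 Note: 0% = no-inhibitor control and -100% = no-enzyme control; nearly all actives have a fitted effect of over 70% in size.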 The method in brief: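 Unlinked Zika NS2B hydrophilic domain–NS3 protease complex at 25 nM in 10 mM Tris-HCl pH 8.0, 0.01% Tween 20, with an AMC peptide substrate. Fluorescence change (340/450 nm) over 15 min at room temperature, normalized to controls, fitted to 4-parameter Hill.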
For orientation: Quantitative high-throughput screening tests each substance at several concentrations.

Molecules are shown by their SMILES. Inconclusive results are not listed. Values without a mark were called inactive. Calls come from the whole dose curve; as a rule, active = well fitted inhibition curve with a large enough effect; inconclusive = small, poorly fitted or top-dose-only effect; inactive = flat fitted curve, though single readings scatter.

Turning to `Nc1nc2c([nH]c(=O)n2[C@@H]2O[C@H](CO)[C@@H](O)[C@H]2O)c(=O)[nH]1`, the activity change, negative = inhibition is 7.35% [at 6.83 µM].

Values taken from PubChem BioAssay (NCATS).
